Source: PubChem BioAssay (Tox21)
Records with an inconclusive call do not appear. The source made the active and inactive calls. Unless noted, the call rests on the fitted dose curve. Non-standard residues stand in square brackets, D forms with d. Residues, ends and D or L forms follow the SMILES beside them. *: point of attachment. Sta = CC(C)C[C@H](N)[C@@H](O)CC(=O)O; Isovaleryl = CC(C)CC(=O)*

Legend:
[1] = qHTS assay to identify small molecule agonists of the NFkB signaling pathway - cell viability counter screen (AID 1159515); further: series mostly up to about 61 µM; on the % scale 0 is the no-effect control and ±100 the full control effect; nearly all actives have a fitted effect of over 55% in size
Procedure, shortened: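 Using the same wells as the NFkB reporter read, ME-180 NFkB-bla cells given compounds for 5 hr were assessed for viability via CellTiter-Glo, with luminescence taken after a 30 min room-temperature incubation.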

[2] = qHTS assay to identify small molecule agonists of the endoplasmic reticulum stress response signaling pathway (AID 1159516; active means well fitted activation curve with a large enough effect in the signal ratio in the repeat runs, not every such curve was filed as active; the % refers to the signal ratio; further: on the % scale 0 is the no-effect control and ±100 the full control effect)
Procedure, shortened: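 An ESRE-bla HeLa cell assay: compounds were pin-transferred from DMSO onto overnight-plated cells and left 5 hr at 37 C. Substrate was then loaded for 2 hr at room temperature before reading fluorescence at 460 nm and 530 nm.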

[3] = qHTS assay to identify small molecule antagonists of the retinoid-related orphan receptor gamma (ROR-gamma) signaling pathway - cell viability counter screen (AID 1159520; active means well fitted curve in the direction sought with a large enough effect in the repeat runs; an effect the other way counts as inactive or inconclusive; further: on the % scale 0 is the no-effect control and ±100 the full control effect; nearly all actives have a fitted effect of over 50% in size)
Procedure, shortened: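 Cytotoxicity was read from cellular ATP (CellTiter-Glo luminescence) after 16 hr at 37 C with 1 uM doxycycline induction. The inducer was added 2 hr after compound transfer to Tet-on ROR gamma CHO cells.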

[4] = biological target: Nuclear receptor ROR-gamma (Homo sapiens) (UniProt P51449); assay: qHTS assay to identify small molecule antagonists of the retinoid-related orphan receptor gamma (ROR-gamma) signaling pathway (AID 1159521; active means well fitted curve in the direction sought with a large enough effect in the repeat runs; an effect the other way counts as inactive or inconclusive;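 further: CHO cells with doxycycline inducible ROR-gamma driving an RORE luciferase reporter; top concentration of the series differs between compounds; on the % scale 0 is the no-effect control and ±100 the full control effect; nearly all actives have a fitted effect of over 50% in size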)
Procedure, shortened: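 Inducible-expression reporter assay: doxycycline (1 uM final) switched on RORγ in CHO cells bearing a ROR response element-luciferase construct, with test compounds present from 2 h beforehand. Decreased luminescence after 16 h defined antagonist activity.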

[5] = qHTS assay to identify small molecule agonists of the AP-1 signaling pathway - cell viability counter screen (AID 1159525); further: nearly all actives have a fitted effect of over 55% in size
Procedure, shortened: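 Luminescent ATP readout (Cell Titer Glo, 30 min RT), normalised to DMSO and tetra n-octyl ammonium bromide controls. Cells were ME-180 AP-1-bla in 0.5% dialyzed FBS Opti-MEM, with a 5 h, 37 °C compound exposure.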

[6] = qHTS assay to identify small molecule agonists of the AP-1 signaling pathway (AID 1159526); further: on the % scale 0 is the no-effect control and ±100 the full control effect
[7] = biological target: Retinoic acid receptor RXR-alpha (Homo sapiens) (UniProt P19793); assay: qHTS assay to identify small molecule agonists of the RXR signaling pathway (AID 1159527); further: on the % scale 0 is the no-effect control and ±100 the full control effect; nearly all actives have a fitted effect of over 35% in size
Procedure, shortened: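 Compounds in DMSO were added to RXR-alpha-UAS-bla HEK 293T cells kept in 2% charcoal-stripped serum, and incubated 16 hr at 37 C with 5% CO2. Reporter signal came from a 2 hr B/G FRET substrate step.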

[8] = qHTS assay to identify small molecule agonists of the RXR signaling pathway - cell viability counter screen (AID 1159529; active means well fitted curve in the direction sought with a large enough effect in the repeat runs; an effect the other way counts as inactive or inconclusive; further: series mostly up to about 77 µM; on the % scale 0 is the no-effect control and ±100 the full control effect; nearly all actives have a fitted effect of over 50% in size)
Procedure, shortened: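 Counter screen: CellTiter-Glo luminescence. Cells: RXR-alpha-UAS-bla HEK 293T. Medium: 2% charcoal-stripped FBS. Treatment: 16 h, 37 C. Reagent incubation: 30 min, RT.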

[9] = qHTS assay to identify small molecule antagonists of the vitamin D receptor (VDR) signaling pathway - cell viability counter screen (AID 743225; active means well fitted curve in the direction sought with a large enough effect in the repeat runs; an effect the other way counts as inactive or inconclusive; further: on the % scale 0 is the no-effect control and ±100 the full control effect; nearly all actives have a fitted effect of over 50% in size)
Procedure, shortened: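 Same-well multiplex: following 16 h treatment of HEK 293T cells carrying a UAS-driven beta-lactamase reporter with compound and agonist (3 nM final), and a 2 h FRET substrate step, CellTiter-Glo was added and luminescence read after 30 min.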

[10] = qHTS assay to identify small molecule agonists of the endoplasmic reticulum stress response signaling pathway - cell viability counter screen (AID 1159517)
Procedure, shortened: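 Cells, HeLa ESRE-bla; density, 1,500/well; dosing, 5 hr at 37 C, 5% CO2; readout, CellTiter-Glo luminescence after 30 min RT.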

Retinoic acid receptor RXR-alpha (Homo sapiens), sequence (P19793 whole entry, looked up): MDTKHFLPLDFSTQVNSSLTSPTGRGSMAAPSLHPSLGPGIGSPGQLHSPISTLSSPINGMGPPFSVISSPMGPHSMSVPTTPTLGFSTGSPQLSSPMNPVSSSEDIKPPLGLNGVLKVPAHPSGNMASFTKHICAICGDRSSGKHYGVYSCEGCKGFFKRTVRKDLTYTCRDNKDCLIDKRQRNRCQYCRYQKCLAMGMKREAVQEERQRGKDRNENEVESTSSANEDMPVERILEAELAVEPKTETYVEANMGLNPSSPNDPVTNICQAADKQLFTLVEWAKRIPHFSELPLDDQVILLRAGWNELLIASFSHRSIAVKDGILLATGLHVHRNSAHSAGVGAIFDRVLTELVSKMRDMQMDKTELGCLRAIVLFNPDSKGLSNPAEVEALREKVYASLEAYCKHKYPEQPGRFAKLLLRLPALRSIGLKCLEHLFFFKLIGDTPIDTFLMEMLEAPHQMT

Cc1ccc(OC(=O)CC(C)C)cc1
inactive: outcome [1] | Potency [2] | outcome [3] | outcome [4] | outcome [5] | Potency [6] | Potency [7] | Potency [8]

CC(C)CC(O)Cc1ccccc1 (configuration not stated)
inactive: outcome [1] | Potency [2] | outcome [3] | outcome [4] | outcome [5] | Potency [6] | Potency [8]

CC(=O)Nc1ccc(OCCOCCOc2ccc(NC(C)=O)cc2)cc1
inactive: outcome [9] | outcome [1] | Potency [2] | outcome [3] | outcome [4] | outcome [5] | Potency [6] | Potency [7] | Potency [8]

Cc1ccccc1C#N
inactive: outcome [9] | outcome [1] | Potency [2] | outcome [3] | outcome [4] | outcome [5] | Potency [6] | Potency [7] | Potency [8]

COC(=O)/C=C(\C)CCC=C(C)C
inactive: outcome [1] | Potency [2] | outcome [3] | outcome [4] | outcome [5] | Potency [6] | Potency [8]

CCC(=O)OCCOc1ccccc1
inactive: outcome [9] | outcome [1] | Potency [2] | outcome [3] | outcome [4] | outcome [5] | Potency [6] | Potency [7] | Potency [8]

CC(C)(O)c1ccc(C(C)(C)O)cc1
inactive: outcome [9] | outcome [1] | Potency [2] | outcome [3] | outcome [4] | outcome [5] | Potency [6] | Potency [8]

O=C(O)CCC(=O)Nc1ccc(S(=O)(=O)Nc2nccs2)cc1
inactive: outcome [9] | outcome [1] | Potency [2] | outcome [3] | outcome [4] | outcome [5] | Potency [6] | Potency [7] | Potency [8]

CCOCCOCCOC(C)=O
inactive: outcome [9] | outcome [1] | Potency [2] | outcome [3] | outcome [4] | outcome [5] | Potency [6] | Potency [8]

CC/C=C\CCCCCCCCCCOC(C)=O
inactive: outcome [1] | outcome [10] | outcome [3] | outcome [4] | outcome [5] | Potency [6] | Potency [7] | Potency [8]

CC(C)C[P+](C)(CC(C)C)CC(C)C
inactive: outcome [9] | outcome [1] | Potency [2] | outcome [3] | outcome [5] | Potency [6] | Potency [7] | Potency [8]

COC(=O)c1cc(Cl)c(NC(C)=O)cc1OC
inactive: outcome [9] | outcome [1] | Potency [2] | outcome [3] | outcome [4] | outcome [5] | Potency [6] | Potency [7] | Potency [8]

O=c1[nH]c(=O)c2cn[nH]c2[nH]1
inactive: outcome [9] | outcome [1] | Potency [2] | outcome [3] | outcome [5] | Potency [6] | Potency [7] | Potency [8]

COC(=O)c1ccc(NC(C)=O)cc1OC
inactive: outcome [9] | outcome [1] | Potency [2] | outcome [3] | outcome [4] | outcome [5] | Potency [6] | Potency [7] | Potency [8]

O=C1c2ccccc2C(=O)N1CO
inactive: outcome [9] | outcome [1] | Potency [2] | outcome [3] | outcome [5] | Potency [6] | Potency [7] | Potency [8]

CCCCCCCCCCCCCCCCN(C)C
inactive: viability change, negative = cytotoxic [9] -0.156% [at 6.95 µM] | activity, negative = cytotoxic [1] -0.303% [at 6.95 µM] | activation [2] 0.0292% [at 6.95 µM] | activity, negative = cytotoxicity [3] 7.06% [at 8.39 µM] | activity change, negative = inhibition [4] 0.397% [at 8.39 µM] | viability change, negative = cytotoxic [5] 0.637% [at 6.97 µM] | activation [6] -6.44% [at 6.97 µM] | activation [7] 8.03% [at 6.98 µM] | activity change, negative = cytotoxicity [8] 1.35% [at 6.97 µM]

CCCCNCC
inactive: outcome [9] | outcome [1] | outcome [10] | outcome [3] | outcome [4] | outcome [5] | Potency [6] | Potency [7] | Potency [8]

CC/C=C\CCOC(=O)c1ccccc1
inactive: outcome [9] | outcome [1] | outcome [10] | outcome [3] | outcome [4] | outcome [5] | Potency [6] | Potency [7] | Potency [8]

C[C@@H](CN1CC(=O)NC(=O)C1)N1CC(=O)NC(=O)C1
inactive: outcome [9] | outcome [1] | outcome [3] | outcome [4] | outcome [5] | Potency [6] | Potency [7] | Potency [8]

N#Cc1cc(NC(=O)C(=O)O)c(Cl)c(NC(=O)C(=O)O)c1
inactive: outcome [9] | outcome [1] | outcome [10] | outcome [3] | outcome [4] | outcome [5] | Potency [6] | Potency [7] | Potency [8]

CC1=C(O)C(=O)CO1
inactive: outcome [9] | outcome [1] | outcome [10] | outcome [3] | outcome [4] | outcome [5] | Potency [6] | Potency [7] | Potency [8]

CCCCc1ccc(Cl)cc1
inactive: outcome [9] | outcome [1] | outcome [3] | outcome [4] | outcome [5] | Potency [6] | Potency [7] | Potency [8]

CC(C)C(C)C
inactive: outcome [1] | outcome [10] | outcome [3] | outcome [4] | outcome [5] | Potency [6] | Potency [7] | Potency [8]

CC(O)C(CO)C(C)O (configuration not stated)
inactive: outcome [9] | outcome [1] | outcome [3] | outcome [4] | outcome [5] | Potency [6] | Potency [7] | Potency [8]

C=CCN(CC=C)CC=C
inactive: outcome [9] | outcome [1] | outcome [10] | outcome [3] | outcome [4] | outcome [5] | Potency [6] | Potency [7] | Potency [8]

CC(C)CC(=O)N[C@H](C(=O)N[C@H](C(=O)N[C@@H](CC(C)C)[C@@H](O)CC(=O)N[C@@H](C)C(=O)N[C@@H](CC(C)C)[C@@H](O)CC(=O)O)C(C)C)C(C)C (Isovaleryl-VV[Sta]A[Sta]-OH)
inactive: outcome [9] | outcome [1] | outcome [10] | outcome [3] | outcome [4] | outcome [5] | Potency [6] | Potency [7] | Potency [8]

CCCCCCCCCCCCCCCC(=O)OC
inactive: outcome [9] | outcome [1] | activity, negative = cytotoxicity [3] 1.29% [at 19 µM] | activity change, negative = inhibition [4] 7.03% [at 19 µM] | viability change, negative = cytotoxic [5] -12.9% [at 15.8 µM] | activation [6] 17.1% [at 15.8 µM] | activation [7] -1.09% [at 15.8 µM] | activity change, negative = cytotoxicity [8] -3.67% [at 15.8 µM]
